Measurements from PubChem BioAssay (NCATS).
“And” between values parts separate entries of the source, which are not always exact repeats. Identical values can stand only once. Inconclusive results are not listed. Unmarked numbers belong to inactive results. Calls follow the shape of the dose curve; as a rule, active = well fitted inhibition curve with a large enough effect in the signal ratio, with a control signal flat (not every such curve was filed as active); inconclusive = small, poorly fitted or top-dose-only effect, or effect the other way, or a change in a side signal; inactive = no such curve, though single readings can be large or run the other way; the % refers to the signal ratio.

molecular target: Retinoic acid receptor RXR-alpha (Homo sapiens) (UniProt P19793); experiment: qHTS assay for small molecule antagonists of retinoid X receptor alpha signaling (AID 588546); settings: HEK293T RXRa-UAS-bla, beta-lactamase ratio, antagonist mode
From the text: NIH Chemical Genomics Center [NCGC] U.S. Environmental Protection Agency [EPA] National Institutes of Environmental Health Sciences [NIEHS] National Toxicology Program [NTP] NCGC Assay Overview The Retinoid X receptor (RXR), a nuclear hormone receptor is expressed in liver, spleen, placenta, epidermis, central nervous system. These receptors are able to form homo and heterodimers with other nuclear receptors and due to this heterodimerizing ability, RXR functions as master regulators producing diverse physiological effects. Three subtypes of RXR exist; alpha, beta and gamma. Retinoid X receptor alpha (RXR-alpha) has potential roles in metabolic signaling pathways, skin alopecia, dermal cysts, cardiac development, insulin sensitization etc. Therefore screening environmental chemicals on RXR-alpha signaling can be used for the studies focused on such therapeutic applications.
NCGC Assay Protocol Summary Using a beta-lactamase reporter-gene under control of Retinoid X receptor--alpha (RXR-alpha) response element, a cell-based assay [GeneBLAzer (RXR-alpha -UAS-bla assay developed by Invitrogen] was used to measure RXR-alpha ligands signaling. GeneBLAzer RXR-alpha -UAS-bla HEK293T cells were used with assay medium containing 2% charcoal-stripped FBS. The assay was performed in clear bottom black Greiner 1536-well plates. Library compounds were measured for their ability to inhibit the reporter gene activity. Compounds were screened in a titration series in 1536-well format. The fluorescence intensity (405 nm excitation, 460/530 nm emission) was measured using an EnVision plate reader. Data was normalized relative to 9-cis-retinoic acid control (500 nM, 100%), and DMSO only wells (basal, 0%). Concentration-response titration points for each compound were fitted to the Hill equation yielding concentrations of half-maximal inhibition (IC50) and maximal response (efficacy) values. qHTS protocol for RXR-alpha beta-lactamase assay in antagonist mode [Step] [Parameter] [Value] [Description] 1. Reagent; 5 uL; 2500 cells/well 2. Incubation; 37 C for 4 hrs 3. Compounds; 23 nL; 0.59 nM to 92 uM 4. Controls (DMSO); 23 nL 5. Agonist (Stimulator); 1uL; 9-cis-retinoic acid at 500 nM and 100 nM final concentrations 6. Incubation; 37 C for 18 hrs 7. Detection reagent; 1 uL of CCF4-dye 8. Incubation; RT for 2 hrs 9. Detection; Fluorescence; Envision plate reader
% is scaled to controls: 0 for no effect and ±100 for the full control effect.

Chain of Retinoic acid receptor RXR-alpha (Homo sapiens) (P19793 whole entry, looked up): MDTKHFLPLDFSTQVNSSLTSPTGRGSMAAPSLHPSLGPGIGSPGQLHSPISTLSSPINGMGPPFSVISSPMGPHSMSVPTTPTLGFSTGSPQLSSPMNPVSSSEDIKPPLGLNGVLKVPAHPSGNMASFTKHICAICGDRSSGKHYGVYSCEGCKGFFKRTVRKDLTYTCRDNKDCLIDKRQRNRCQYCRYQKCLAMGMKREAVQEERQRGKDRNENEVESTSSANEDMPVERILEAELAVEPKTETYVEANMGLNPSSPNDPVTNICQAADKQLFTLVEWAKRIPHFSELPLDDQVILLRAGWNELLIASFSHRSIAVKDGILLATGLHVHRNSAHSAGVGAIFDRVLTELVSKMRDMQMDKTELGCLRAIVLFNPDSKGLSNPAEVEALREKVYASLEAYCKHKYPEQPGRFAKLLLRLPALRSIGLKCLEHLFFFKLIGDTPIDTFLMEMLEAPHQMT

Compound | max response
CCCc1c(OCCCCc2nn[nH]n2)ccc(C(C)=O)c1O | 3.05%
CCCCOC(=O)c1ccc(O)cc1 | -15.2% and -3.16%
CC(O)CN(CCN(CC(C)O)CC(C)O)CC(C)O (configuration not stated) | -14.1%
C[C@]12CC[C@@H]3c4ccc(O)cc4CC[C@H]3[C@@H]1CCC2=O | -13%
O=C1O[C@H]([C@@H](O)CO)C(O)=C1O | 1.04%
CCCCCCCCCCCCOS(=O)(=O)O | 6.26% [middle of 4 runs]
CC1(C)[C@@H]2CC[C@@]1(C)C(=O)C2 | 2.47%
CN(C)CCCN1c2ccccc2Sc2ccc(Cl)cc21 | -16.5%
COc1ccc(Cl)cc1C(=O)NCCc1ccc(S(=O)(=O)NC(=O)NC2CCCCC2)cc1 | -9.84%
CCCCC(CC)COC(=O)c1ccccc1O (configuration not stated) | 6.6%
COC(=O)C1=C(C)NC(C)=C(C(=O)OC)C1c1ccccc1[N+](=O)[O-] | 23.4%
NC(=O)N/N=C/c1ccc([N+](=O)[O-])o1 | 5.86% and 14.5%
Cc1cccc(Nc2cc(Cl)nc(SCC(=O)O)n2)c1C | -6.08%
COc1ccccc1O | 0.752% and 5.31% and 3.65%
CC12CCC(CC1)C(C)(C)O2 | 10.3%
Oc1cccc(O)c1 | 1.73%
C[C@]12C[C@H](O)[C@H]3[C@@H](CCC4=CC(=O)CC[C@@]43C)[C@@H]1CC[C@@H]2C(=O)CO | 9.95%
O=C1c2c(O)cccc2Cc2cccc(O)c21 | 9.5%
CC(O)COc1ccccc1 (configuration not stated) | -2.29%
CCOC(=O)c1ccc(O)cc1 | 4.29%
CNC(=O)Oc1ccc2c(c1)[C@]1(C)CCN(C)[C@@H]1N2C | 1.77%
[Cl][In]([Cl])[Cl] | 17.5%
Nc1ccc(S(=O)(=O)Nc2nccs2)cc1 | 19.3%
CN(C)CCOC(C)(c1ccccc1)c1ccccn1 (configuration not stated) | -25.1%
NCCNCCNCCN | 10.1%
O=S(=O)(O)NC1CCCCC1 | 5.18%
NCCNCCNCCNCCN | -26.1%
